According to PubChem BioAssay:
Active and inactive are the calls of the source.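 The calls were made as follows, unless noted: active = inhibition above 20% together with a positive visual image hit; inconclusive = visual image hit but inhibition not above 20%; inactive = no visual image hit.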

What was measured:
[1] = inhibitors of TNFa-induced NFkB p65 translocation, primary screen, imaging, HUVEC, MLSMR starter and 10KST1 sets (AID 438); details: HUVEC TNFa-induced p65 nuclear translocation; cell count: measured here: nuclei count (cytotoxicity indicator), at 2.08 µM; inhibition: at 2 µM, stronger effect = higher value, 0% TNFa-plus-vehicle, 100% no-TNFa wells;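 also: compound added about 3h40 before a 20 min TNFalpha stimulation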;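 as to inhibition: signal is the nuclear over cytoplasmic p65 intensity ratio per well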
[2] = reduction of polyQ htt aggregates in cells – imaging, exon1htt(103Q)mCFP cells, high-content imaging, primary screen (AID 483;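 active = visual image review flags a hit and inhibition of aggregation exceeds 20%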;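 also: compound exposure lasted 3 days before fixation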;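 as to nuclei count: percent of the per-plate median nuclei count of sample wells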); details: exon1htt(103Q)mCFP cell line, aggregate imaging, at 2 µM; inhibition of aggregation: stronger effect = higher value; nuclei count: measured here: cell count, toxicity
[3] = endothelial E-selectin expression blockers – imaging, HUVEC, immunofluorescence, MLSMR starter and 10KST1 sets, primary screen (AID 487;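 active = visually confirmed hit in the image check and inhibition above 20%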;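 as to inhibition: signal is fraction of cell area covered by stained E-selectin grains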;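 as to nuclei count: 100% = median nuclei count of all wells on the same plate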); details: HUVEC TNFalpha-induced E-selectin immunofluorescence imaging, at 2 µM; inhibition: stronger effect = higher value; nuclei count: measured here: cell number, toxicity
[4] = biological target: Voltage-gated potassium channel subunit beta-2 (Rattus norvegicus) (UniProt P62483); test: inhibitors of rat Kvbeta2 reductase activity – biochemical, NADPH fluorescence, primary screen (AID 622;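 active = fluorescence slope higher than the sample average by over 3 SD, cut at about -0.22 in these data, passing the limit was not always enough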;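 also: slope of raw intensity against log time taken from 70 to 1610 s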); details: recombinant KvBeta, 4-cyanobenzaldehyde reduction, at 10 µM, stronger effect = higher value
Voltage-gated potassium channel subunit beta-2 (Rattus norvegicus), sequence (P62483 whole entry, looked up): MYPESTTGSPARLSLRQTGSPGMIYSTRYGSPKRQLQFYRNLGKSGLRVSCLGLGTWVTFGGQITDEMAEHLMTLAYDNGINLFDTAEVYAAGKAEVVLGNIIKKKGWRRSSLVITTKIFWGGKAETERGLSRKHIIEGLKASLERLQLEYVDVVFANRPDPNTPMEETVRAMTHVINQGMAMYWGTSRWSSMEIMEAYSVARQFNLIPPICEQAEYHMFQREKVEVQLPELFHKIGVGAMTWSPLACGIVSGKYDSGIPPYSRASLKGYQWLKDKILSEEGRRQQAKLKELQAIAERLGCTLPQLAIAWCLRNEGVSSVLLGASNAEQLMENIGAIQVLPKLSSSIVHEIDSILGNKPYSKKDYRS

[5] = biological target: Voltage-gated potassium channel subunit beta-2 (Rattus norvegicus) (UniProt P62483); test: enhancers of rat Kvbeta2 NADPH turnover – biochemical, NADPH fluorescence, primary screen (AID 623;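 active = NADPH fluorescence slope more negative than the mean of all samples by about 3 SD, 99.7% confidence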;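 also: fluorescence intensity change per second fitted from 20 to 320 s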); details: Recombinant KvBeta, NADPH fluorescence decrease slope, 10 min; at 10 µM; stronger effect = lower value
[6] = biological target: Alpha-2C adrenergic receptor (Homo sapiens) (UniProt P18825); test: compounds altering alpha2C-coupled GIRK flux – cell-based, HEK293 alpha2C/GIRK1/2, thallium flux, primary screen (AID 624;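 active = fluorescence slope after compound addition differing from the mean of all screened samples at 99.7% confidence, in either direction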;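 also: slope of fluorescence ratio to pre-addition baseline per second over 15 to 24 s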); details: thallium flux BTC fluorescence, at 10 µM, actives lie on both sides
Alpha-2C adrenergic receptor (Homo sapiens), sequence (P18825 whole entry, looked up): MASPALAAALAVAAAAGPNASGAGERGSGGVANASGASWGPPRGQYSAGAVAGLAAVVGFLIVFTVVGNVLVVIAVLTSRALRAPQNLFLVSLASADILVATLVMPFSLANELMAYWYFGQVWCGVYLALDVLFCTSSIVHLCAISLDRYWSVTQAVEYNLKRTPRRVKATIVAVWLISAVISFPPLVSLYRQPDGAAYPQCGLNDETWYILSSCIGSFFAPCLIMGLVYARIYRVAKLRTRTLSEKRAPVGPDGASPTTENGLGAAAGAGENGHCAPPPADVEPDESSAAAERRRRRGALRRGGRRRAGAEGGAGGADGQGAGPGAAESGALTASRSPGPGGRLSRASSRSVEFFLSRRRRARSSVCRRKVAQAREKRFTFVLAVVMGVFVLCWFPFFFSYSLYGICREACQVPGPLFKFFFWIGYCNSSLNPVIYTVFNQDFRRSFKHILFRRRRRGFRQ

[7] = blockers of RIG-like receptor reporter activation – cell-based, Sendai virus stimulus, luciferase, 10K MLSCN set, TLR/RLR signaling modifier project, primary screen (AID 602276;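 active = inhibition at or above 50% at 10 µM; inactive = inhibition below 50%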;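 also: firefly luciferase from ISG56 promoter only with Renilla not read in this screen; 0% = Sendai virus plus DMSO and 100% = medium plus DMSO without virus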); details: HEK293 RL24 IRF3 luciferase reporter, at 10 µM, stronger effect = higher value
[8] = TLR3 IRF3 reporter activation blockers – cell-based, poly I:C stimulus, luciferase, 10K MLSCN set, primary screen (AID 602277;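 active = inhibition of the reporter signal at or above 50%; inactive = inhibition below 50%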); details: HEK293-TLR3 RL24 IRF3 luciferase reporter, at 10 µM, stronger effect = higher value

SMILES | cell count [1] | inhibition [1] | inhibition of aggregation [2] | nuclei count [2] [%] | inhibition [3] | nuclei count [3] [%] | fluorescence slope [4] | NADPH fluorescence slope [5] | slope [6] | inhibition [7] | inhibition [8]
CC1=C(C(=O)OC2CCCCC2)C(c2cccnc2)n2ncnc2N1 (stereo not drawn) | 271 | -9.3% (inactive) | 10.8% (inactive) | 77.6 | 21.9% (inactive) | 34.7 | -0.327 (inactive) | -6.6e-06 (inactive) | 0.00388 (inactive) | 7.24% (inactive) | 26.4% (inactive)
O=C(OC1CCOC1=O)c1ccc(S(=O)(=O)N2CCCCCC2)cc1 (stereo not drawn) | 466 | 1.1% (inactive) | -2.3% (inactive) | 92.8 | -116% (inactive) | 97.1 | -0.329 (inactive) | 7.8e-06 (inactive) | 0.00585 (inactive) | 5.47% (inactive) | 14.9% (inactive)
Clc1cccc(N2CCN(Cc3nc(-c4ccccc4)no3)CC2)c1 | 716 | -1.1% (inactive) | 8.5% (inactive) | 112 | -43.3% (inactive) | 122 | -0.541 (inactive) | -9e-05 (inactive) | 0.00744 (inactive) | 2.81% (inactive) | 29.2% (inactive)
COC(=O)c1sc(N)c(C(=O)OC)c1CSc1nc2sc3c(c2c(=O)n1C)CCC3 | 428 | 14.1% (inactive) | -20% (inactive) | 104 | 2.9% (inactive) | 111 | -0.524 (inactive) | -6.8e-06 (inactive) | 0.00788 (inactive) | -6.85% (inactive) | 15% (inactive)
C/C(N)=C(/C#N)C(=O)CSc1nnc(Nc2cccc(C)c2)s1 | 451 | 2.9% (inactive) | 5.1% (inactive) | 101 | -79.4% (inactive) | 130 | -0.492 (inactive) | -3.5e-05 (inactive) | 0.00453 (inactive) | -7.88% (inactive) | -32.1% (inactive)
COCCn1nnnc1C(c1ccccc1OC)N1CCc2ccccc2C1 (stereo not drawn) | 511 | -3.6% (inactive) | 37.6% (inactive) | 105 | -89.6% (inactive) | 96.1 | -0.322 (inactive) | -5e-05 (inactive) | 0.00407 (inactive) | 16.5% (inactive) | 32.8% (inactive)
CCOC(=O)c1cnc(SCC)[nH]c1=O | 436 | -11.8% (inactive) | -0.2% (inactive) | 118 | -34.3% (inactive) | 117 | -0.351 (inactive) | -2.9e-05 (inactive) | 0.00558 (inactive) | 6.7% (inactive) | 27% (inactive)
COC(=O)c1ccsc1NC(=O)CN1C(=O)CCC1=O | 479 | -5.9% (inactive) | 2.9% (inactive) | 86.8 | -15.8% (inactive) | 100 | -0.476 (inactive) | -3.2e-05 (inactive) | 0.0049 (inactive) | -11.8% (inactive) | -9.21% (inactive)
CC(=O)c1cccc(N(CC(=O)N2CCCC2)S(C)(=O)=O)c1 | 529 | -5.4% (inactive) | 14.6% (inactive) | 88.4 | -11.1% (inactive) | 94.9 | -0.467 (inactive) | 2.1e-05 (inactive) | 0.00662 (inactive) | 13.6% (inactive) | 20% (inactive)
CCNC(=O)CC1C(=O)N(c2ccccc2)C(=O)N1CCC(C)C (stereo not drawn) | 339 | 2.8% (inactive) | 3.6% (inactive) | 104 | -62.6% (inactive) | 97.9 | -0.512 (inactive) | -3.8e-05 (inactive) | 0.00552 (inactive) | 8.08% (inactive) | 31.4% (inactive)
CCc1nnc2n1N=C(c1ccc(-c3ccc(Cl)cc3Cl)o1)CS2 | 480 | 3.3% (inactive) | -48.4% (inactive) | 102 | -6.7% (inactive) | 105 | -0.607 (inactive) | 1.7e-05 (inactive) | 0.00636 (inactive) | 6.74% (inactive) | 10.2% (inactive)
CC1CCN(S(=O)(=O)c2ccc3[nH]cc(C(=O)NCCN4CCOCC4)c(=O)c3c2)CC1 | 697 | -3% (inactive) | -11.2% (inactive) | 104 | -101% (inactive) | 106 | -0.519 (inactive) | -3.8e-05 (inactive) | 0.00576 (inactive) | 8.86% (inactive) | 17.9% (inactive)
COc1ccc(NC(=O)CSc2nc3c(c(=O)n2-c2ccccc2OC)SCC3)cc1 | 726 | -6.7% (inactive) | -10.4% (inactive) | 107 | -25.6% (inactive) | 106 | -0.568 (inactive) | -5.1e-05 (inactive) | 0.00646 (inactive) | 4.03% (inactive) | 31% (inactive)
CN1CCN(c2oc(COc3ccc(-c4ccccc4)cc3)nc2C#N)CC1 | 3 | 117% (active) | 18.4% (inactive) | 98.4 | -35.9% (inactive) | 111 | -0.425 (inactive) | 1e-05 (inactive) | 0.00577 (inactive) | 8.52% (inactive) | -19.8% (inactive)
CC(=O)c1cccc(NS(=O)(=O)c2ccc3c(c2)oc(=O)n3C)c1 | 299 | -9% (inactive) | 0.5% (inactive) | 119 | -52% (inactive) | 117 | -0.437 (inactive) | -2.3e-05 (inactive) | 0.00511 (inactive) | 6.35% (inactive) | 2.39% (inactive)
COc1cc2nc(SCC(=O)NC3CC3)n(CCC3=CCCCC3)c(=O)c2cc1OC | 688 | -4% (inactive) | 0.8% (inactive) | 101 | -35.1% (inactive) | 108 | -0.427 (inactive) | -4e-06 (inactive) | 0.00342 (inactive) | 14.1% (inactive) | 24.7% (inactive)
COc1ccc(OC)c(C2C(C(=O)Nc3cccnc3)=C(C)NC3=C2C(=O)CCC3)c1 (stereo not drawn) | 353 | -7% (inactive) | 2.3% (inactive) | 103 | -64% (inactive) | 131 | -0.379 (inactive) | 2.2e-05 (inactive) | 0.00554 (inactive) | 3.04% (inactive) | 25% (inactive)
O=C1C(c2ccncc2)=C(O)c2ccccc21 | 302 | -8.6% (inactive) | 1.9% (inactive) | 73 | 0.7% (inactive) | 91.1 | -0.333 (inactive) | -1.1e-05 (inactive) | 0.00364 (inactive) | 4.51% (inactive) | -0.387% (inactive)
CC1CCc2nn(CC(=O)Nc3ccc(F)cc3F)cc2C1 (stereo not drawn) | 644 | -2.3% (inactive) | -37.3% (inactive) | 41.3 | -2.5% (inactive) | 111 | -0.543 (inactive) | 1.3e-05 (inactive) | 0.00669 (inactive) | -5.03% (inactive) | 21.4% (inactive)
O=C(NCCOC(=O)C1COc2ccccc2O1)C1COc2ccccc2O1 (stereo not drawn) | 357 | -2.1% (inactive) | -2% (inactive) | 106 | -99.1% (inactive) | 128 | -0.48 (inactive) | -3.8e-05 (inactive) | 0.00608 (inactive) | -2.25% (inactive) | 19.3% (inactive)
Cc1cc(OCC(=O)N2CCCC2)cc(C)c1Cl | 633 | 6.6% (inactive) | 3.4% (inactive) | 95 | -128% (inactive) | 99.5 | -0.601 (inactive) | -7.6e-05 (inactive) | 0.00573 (inactive) | 4.42% (inactive) | -0.933% (inactive)
Cc1cccc(C(=O)N2CCC(n3nnc4cc(F)ccc43)CC2)c1 | 695 | -12.5% (inactive) | -26.4% (inactive) | 101 | 13.4% (inactive) | 106 | -0.325 (inactive) | -2e-05 (inactive) | 0.0067 (inactive) | 5.99% (inactive) | 6.27% (inactive)
C=C(C)Cn1c(N2CCN(CC)CC2)nc2c1c(=O)[nH]c(=O)n2C | 441 | 14% (inactive) | -6.4% (inactive) | 81.9 | 12.3% (inactive) | 104 | -0.528 (inactive) | -1.8e-05 (inactive) | 0.00582 (inactive) | 2.55% (inactive) | 25.8% (inactive)
CCOc1ccc(NC(=O)CC2NCCNC2=O)cc1 (stereo not drawn) | 738 | -10.9% (inactive) | -1.6% (inactive) | 126 | -39.4% (inactive) | 99.2 | -0.302 (inactive) | -7e-05 (inactive) | 0.00573 (inactive) | 9.27% (inactive) | 13.9% (inactive)
COC(=O)CS(=O)(=O)c1nnc([C@H](Cc2ccccc2)NC(=O)OC(C)(C)C)o1 | 493 | -8% (inactive) | 22% (inactive) | 84.1 | 38.4% (inactive) | 89 | -0.486 (inactive) | -5.6e-05 (inactive) | 0.00353 (inactive) | 15.1% (inactive) | 33.7% (inactive)
N#CCc1c(C#N)c(N)nc(N2CCN(S(=O)(=O)c3ccccc3)CC2)c1C#N | 349 | 1.3% (inactive) | -7.2% (inactive) | 96.4 | 14.3% (inactive) | 108 | -0.427 (inactive) | -4.2e-05 (inactive) | 0.00665 (inactive) | 11% (inactive) | 34.3% (inactive)
Cc1cc(NCCN2CCCCC2)n2c(nc3ccccc32)c1C#N | 624 | -10.5% (inactive) | -3.2% (inactive) | 61.6 | -2% (inactive) | 134 | -0.526 (inactive) | -4.4e-05 (inactive) | 0.0039 (inactive) | 10.4% (inactive) | 21.6% (inactive)
COc1cc(C2c3c(n[nH]c3C)C(=O)N2c2ccc(Br)cc2)ccc1O (stereo not drawn) | 677 | -3.9% (inactive) | 1.5% (inactive) | 100 | 3.2% (inactive) | 106 | -0.408 (inactive) | -1.5e-06 (inactive) | 0.00373 (inactive) | 8.55% (inactive) | 24.2% (inactive)
